This is a sample that favours compounds with a hit; in the whole collection about 1.7% have one here.
PME-1 inh = PME-1 (human) inhibition. actives 0.53% (n = 320,000). recombinant PME-1, FP-Rh probe fluorescence polarization. AID 2130. inhibition, % at 5.9 µM;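 active = inhibition above the campaign mean of all compounds plus 3 SD, cut at about 26% in these data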;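 also: competitive labeling of PME-1 active site by serine hydrolase directed probe; 0% = PME-1 with DMSO and 100% = wells lacking PME-1 enzyme; inhibitors block probe labeling so polarization falls and inhibition rises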
Target sequence (Q9Y570 whole entry, looked up): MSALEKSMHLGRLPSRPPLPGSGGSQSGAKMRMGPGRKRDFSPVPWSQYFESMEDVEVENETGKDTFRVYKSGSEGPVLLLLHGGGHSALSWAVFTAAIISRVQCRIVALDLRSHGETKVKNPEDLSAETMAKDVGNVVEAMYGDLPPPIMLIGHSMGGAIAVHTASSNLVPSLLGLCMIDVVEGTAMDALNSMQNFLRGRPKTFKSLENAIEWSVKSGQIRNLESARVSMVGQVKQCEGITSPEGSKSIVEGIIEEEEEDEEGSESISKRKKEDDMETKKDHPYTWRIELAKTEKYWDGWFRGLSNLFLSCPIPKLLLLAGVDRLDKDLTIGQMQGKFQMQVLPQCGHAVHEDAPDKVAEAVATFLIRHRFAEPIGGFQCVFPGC
Fam108B counter = Fam108B inhibition, counter-screen for RBBP9 inhibitors; AID 1947; recombinant Fam108B, FP-Rh probe fluorescence polarization; inhibition, % at 9.51 µM; actives 0.33% (n = 300,000);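 active = inhibition above the screen mean inhibition plus 3 SD, computed separately per campaign, cut at about 18% in these data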;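 also: inhibitors lower polarization as less probe binds the enzyme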
PAD4 FP inh = inhibitors of human PAD4; actives 0.41% (n = 330,000); AID 485272; Q9UM07; inhibition, % at 6.36 µM; recombinant PAD4, RCA probe fluorescence polarization;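 active = percent inhibition above a cutoff equal to the mean of all tested compounds plus 3 SD, cut at about 15% in these data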;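 also: 0% = PAD4 with RCA probe and DMSO and 100% = probe without PAD4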
LYPLA1 inh = counter-screen for PME1 inhibitors: inhibitors of human LYPLA1. recombinant LYPLA1, FP-Rh probe fluorescence polarization. inhibition, % at 5.9 µM. actives 0.16% (n = 320,000). AID 2174;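 active = inhibition above the mean of all tested compounds plus 3 SD, set per campaign, cut at about 14% in these data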;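 also: inhibitors block serine hydrolase probe labeling of LYPLA1 so polarization falls; 0% = enzyme with DMSO and 100% = wells lacking LYPLA1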
LYPLA2 inh = counter-screen for PME1 inhibitors: inhibitors of human LYPLA2; inhibition, % at 5.9 µM; recombinant LYPLA2, FP-Rh probe fluorescence polarization; actives 0.38% (n = 320,000); O95372;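 active = inhibition above the screen-wide mean plus 3 SD, limit set per campaign, cut at about 26% in these data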;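 also: 0% = LYPLA2 with DMSO and 100% = wells lacking LYPLA2 enzyme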
Target sequence (O95372 whole entry, looked up): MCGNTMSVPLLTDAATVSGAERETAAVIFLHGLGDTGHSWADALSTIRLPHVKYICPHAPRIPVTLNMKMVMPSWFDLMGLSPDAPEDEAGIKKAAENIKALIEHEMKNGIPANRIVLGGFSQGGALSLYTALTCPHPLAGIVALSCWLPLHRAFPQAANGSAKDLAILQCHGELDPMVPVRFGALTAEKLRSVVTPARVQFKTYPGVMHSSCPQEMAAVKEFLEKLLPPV
GSTO1 inh = counter-screen for RBBP9 inhibitors: inhibitors of human GSTO1; AID 1974; actives 1.1% (n = 300,000); inhibition, % at 5.96 µM; recombinant GSTO1, activity-based probe fluorescence polarization; P78417;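 active = inhibition above the campaign mean inhibition plus 3 SD, cut at about 35% in these data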;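 also: 0% = GSTO1-1 with DMSO and 100% = wells lacking GSTO1-1 enzyme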
Fam108b inh conf = Fam108b (mouse) hydrolase inhibition, confirmation assay; actives 44% (n = 930); recombinant Fam108b, FP-Rh probe fluorescence polarization; shares compounds with Fam108B counter; inhibition, % at 9.51 µM;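 active = inhibition above a limit from the primary screen, the mean over all compounds plus 3 SD, cut at about 19% in these data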;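 also: 0% = median of active Fam108b wells and 100% = catalytically dead S170A mutant; inhibitors free the probe so polarization falls as inhibition rises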
Fam108b inh = mouse ABHD17B inhibition | shares compounds with Fam108B counter | recombinant Fam108b, gel-based ABPP, fluorophosphonate probe | inhibition, % at 20 µM | actives 44% (n = 260) | AID 588649; in the data active = inhibition above about 40%
* marks the source's active call; other numbers are inactive results; / = no result shown; + = active, no number; ! = not active in a repeat.

SMILES	PME-1 inh	Fam108B counter	PAD4 FP inh	LYPLA1 inh	LYPLA2 inh	GSTO1 inh	Fam108b inh conf	others
Nc1ccc(C(=O)O)cc1	1.5	5.2	-2.8	4.5	6.0	2.1	/
CCCS(=O)(=O)N1CCC(C(=O)NCc2ccco2)CC1	-2.2	-3.7	-2.8	3.4	-7.1	-1.2	/
O=C1[C@@H]2Cc3c([nH]c4ccccc34)C(c3ccccc3)N2C(=O)CN1C1CC1 (some centres undefined)	27.0*	19.5*	-4.3	-4.0	1.2	6.0	5.6
CS(=O)(=O)c1ccc(C(=O)N2CCN(Cc3ccccc3)CC2)cc1	-1.5	4.3	-13.0	2.5	-1.5	-3.6	/
CC(NC(=O)C1CC1)C(c1cccs1)N1CCN(c2ccccc2)CC1 (centres undefined)	0.8	2.1	-0.7	-2.0	5.7	0.8	/
CCN(CC)CCCNc1nc2ccccc2[nH]1	-1.2	-1.1	4.2	0.6	1.2	9.1	/
CCOC(=O)[C@@H]1[C@H]2COc3ccccc3[C@@H]2N2C(=O)N(c3cccc(Cl)c3)C(=O)[C@@]12C	-0.5	4.6	-2.4	-6.7	-2.5	6.7	/
O=[N+]([O-])c1cccc(-c2csc(N/N=C/c3cccc(O)c3)n2)c1	11.4	32.2*	-2.5	-14.1	-10.0	-9.6	30.7*
O=C(CNc1ccc2ccccc2c1)N/N=C/c1cc2ccccc2nc1Cl	51.8*	36.9*	-10.4	-18.4	5.0	-20.7	17.8
Oc1ccc(-c2csc(Nc3ccccn3)n2)c(O)c1	14.1	19.1*	0.3	-3.1	-2.8	9.3	12.1
COc1ccc(CC2CC(=O)N(c3ccc(C)cc3)C2=O)cc1 (centres undefined)	-1.6	2.1	3.5	4.0	4.4	-1.7	/
O=C(O)COc1ccccc1/C=N/Nc1ccc(S(=O)(=O)Nc2ccc(Cl)cc2)cc1[N+](=O)[O-]	50.1*	18.5*	-0.3	3.4	2.7	-22.5	24.2*
Cc1cc2c(N=O)c(NO)ccc2[nH]1	48.8*	32.7*	-5.3	4.6	9.3	21.6	9.5
CC1(C)Cc2c(sc(NC(=O)C(=O)N3CCCCC3)c2C(=O)O)CO1	-3.0	5.3	-8.3	-3.2	8.0	4.5	/
CCn1c2ccccc2c2cc(NC(=O)c3cc(OC)c(OC)c(OC)c3)ccc21	12.9	18.7*	-1.4	-6.9	-4.6	-3.0	-5.3
Cc1cccnc1Nc1nc(-c2ccc(O)cc2O)cs1	22.9	18.3*	-5.0	0.3	-4.8	16.5	10.2
O=C(NCCc1ccccc1)c1ccc2c(=O)[nH]c3c(C(=O)NCC4CCCO4)sc(=S)n3c2c1 (centres undefined)	22.8	34.3*	-4.8	5.2	14.2	10.9	35.5*	Fam108b inh=20.0
CCCn1c(=N)n(CC(=O)c2ccc([N+](=O)[O-])cc2)c2ccccc21	14.3	24.2*	-1.4	3.8	3.1	11.5	2.4
Oc1ccc(/C=N/Nc2nc(-c3cccnc3)nc3ccccc23)c(O)c1	52.3*	51.9*	-2.0	-5.3	11.1	-20.4	2.3
CCN(CC(=O)Nc1c(C(=O)OC)[nH]c2ccc(Cl)cc12)c1ccc2c(c1)OCO2	39.7*	21.4*	-1.4	-4.2	-1.4	10.9	7.8
O=C(N/N=C/c1cccnc1)c1ccccc1[N+](=O)[O-]	-3.0	0.6	-1.8	-0.1	0.8	0.6	/
COc1ccccc1/C=C1\S/C(=N/NC(=O)c2cccc(Br)c2)NC1=O	8.4	20.7*	1.1	-0.3	2.5	-0.3	17.1
COc1ccc2nc(C)cc(SCC(NC(C)=O)C(=O)OC(C)C)c2c1 (centres undefined)	3.9	3.6	2.8	0.8	0.3	-3.6	/
O=C(c1ccc(OCCN2CCCCC2)cc1)c1c(-c2ccc(O)cc2)sc2cc(O)ccc12	6.0	20.7*	-3.1	-7.8	-1.2	-45.5	24.0*!
COc1cc(/C=N/Nc2nc3c(c(=O)n(C)c(=O)n3C)n2Cc2ccccc2)ccc1OC(=O)c1ccco1	39.2*	19.5*	-0.1	-9.6	4.9	1.9	-9.8
SMILES	PME-1 inh	Fam108B counter	PAD4 FP inh	LYPLA1 inh	LYPLA2 inh	GSTO1 inh	Fam108b inh conf	others
Cc1cc2c(=O)n(C)c(SCC(=O)Nc3ccccc3C)nc2s1	-7.9	-1.2	1.7	-3.5	4.0	14.1	/
CC(=O)c1cccc(NS(=O)(=O)c2ccc(N/C=C\C(=O)c3ccc(F)cc3)cc2)c1	-15.0	22.0*	3.2	-23.0	-27.9	-39.2	-6.4
COc1ccc(/C=N/NC(=O)c2cc3c(OC)ccc(OC)c3[nH]2)cc1O	39.6*	30.5*	-3.1	4.9	14.1	3.9	17.2
O=C(CSc1nnc(Cc2csc(Nc3cccc(Cl)c3)n2)o1)N1CCc2ccccc21	7.0	18.7*	-7.4	-12.2	-9.3	-1.0	-13.3
Cc1cc(NN=Cc2c(O)ccc3ccccc23)nc(-c2ccccc2O)n1	/	/	/	/	/	/	/	Fam108b inh=95.0*
CC1=CC(C#N)(C#N)C(C#N)(C#N)C(c2ccccc2)N1 (centres undefined)	50.4*	42.8*	2.0	41.7*	44.4*	32.2	-1.8
CC(C)c1cccc(C(C)C)c1NC(=O)CN1C(=O)NC2(CCCC2)C1=O	3.2	-1.6	3.3	-4.9	-0.9	5.1	/
CN(CC(=O)O)S(=O)(=O)c1cccs1	1.3	1.2	-8.7	2.7	-6.1	1.8	/
O=C(CCc1nc2ccccc2c(=O)[nH]1)Nc1cccc(S(=O)(=O)N2CCOCC2)c1	7.5	-0.6	-2.5	-0.9	0.8	3.7	/
Cc1cccc(/C=C2/Sc3ccc(C(=O)NCCCN4CCOCC4)cc3NC2=O)c1	-4.3	-11.0	-2.7	1.3	14.1	-104.2	/
O=C(CN(CC1CCCO1)C(=O)CNS(=O)(=O)c1ccc(F)cc1)NC1CCCCC1 (centres undefined)	-0.3	0.5	-1.7	0.5	15.4	0.5	/
Cc1ccc(CC(=O)N2CCN(S(=O)(=O)c3ccccc3)CC2)cc1C	-0.9	2.1	2.2	-3.5	-2.9	-8.0	/
On1onc2c3cc(-c4ccccc4)nc3ccc21	45.1*	26.5*	0.6	-6.5	2.9	5.7	21.1*
O=c1[nH]n2c(=O)c3c([nH]c2c1N=Nc1cccc(Cl)c1)CCC3	56.2*	20.8*	0.7	7.7	4.5	12.3	14.8
Cc1c(Cl)cccc1NS(=O)(=O)c1ccc2c(c1)C1C=CCC1C(c1ccc(C(=O)O)cc1)N2 (centres undefined)	-29.3	34.4*	-22.0	-8.5	-7.4	24.1	33.3*	Fam108b inh=0.0
CC(=O)N1c2ccc(S(=O)(=O)NCC3CCC(C(=O)N4CCCC(C)C4)CC3)cc2CC1C (centres undefined)	1.0	2.4	-2.0	2.6	-4.0	-3.4	/
Cc1cccc(NC(=O)/C(C#N)=C/c2ccc(Cl)cc2)n1	4.0	19.2*	6.7	-1.2	-0.7	27.4	-1.0
CCN(CC)CCCn1c(=S)[nH]c2cc(OC)c(OC)cc2c1=O	0.2	0.0	2.3	5.2	-2.1	4.9	/
Cc1cc(/C=N/NC(N)=S)c(C)n1-c1ccc(Br)cc1	2.4	-0.5	-6.5	2.0	7.6	1.2	/
O=C1c2oc3ccccc3c(=O)c2C(c2ccc(O)cc2)N1c1nccs1 (centres undefined)	-49.8	-35.4	0.2	-26.0	-50.0	-31.1	/

Screening results from PubChem.
